{"source": "PubChem BioAssay", "note": "Potency and affinity values are given separately. Inconclusive results are not listed. A call without a number means that no potency is given here. The source made the active and inactive calls. The rule behind the calls is not given here.", "data": [{"assay": "general cell-killing toxicity readout – plate reader, dry powder samples, cytotoxicity control for PAX8 inhibitor project, dose response (AID 743021)", "conditions": "cell line, non-specific cytotoxicity counter-screen; series mostly up to 35 µM", "values": [{"smiles": "COc1ccc(S(=O)(=O)Nc2ccc3c(c2)CC(=O)N([C@@H](C)CO)C[C@@H](C)[C@H](CN(C)Cc2ccc(-c4ccccc4)cc2)O3)cc1", "outcome": "inactive"}, {"smiles": "C[C@H](O)C#Cc1cnc2c(c1)C(=O)N([C@H](C)CO)C[C@H](C)[C@H](CN(C)Cc1ccc(-c3ccccc3)cc1)O2", "outcome": "inactive"}, {"smiles": "O=C(c1ccc(F)cc1)N1C[C@@H]2N[C@H](C1)C2c1ccc(-c2ccc(F)cc2)cc1", "note": "(some centres undefined)", "outcome": "inactive"}, {"smiles": "C[C@H](O)C#Cc1ccc2c(c1)O[C@H](CN(C)Cc1ccc(-c3ccccc3)cc1)[C@@H](C)CN([C@H](C)CO)S2(=O)=O", "outcome": "inactive"}, {"smiles": "C[C@@H]1CN([C@H](C)CO)C(=O)Cc2cc(NS(=O)(=O)c3ccccc3)ccc2O[C@@H]1CN(C)S(=O)(=O)c1ccc(Cl)cc1", "outcome": "inactive"}, {"smiles": "C[C@@H]1CCCCO[C@H](CN(C)C)[C@H](C)CN([C@H](C)CO)C(=O)c2cc(NC(=O)Nc3cccc4ccccc34)ccc2O1", "outcome": "inactive"}, {"smiles": "C[C@@H]1CN([C@H](C)CO)C(=O)c2c(c3ccccc3n2C)-c2ccccc2CO[C@@H]1CN(C)C", "outcome": "inactive"}, {"smiles": "COc1ccccc1S(=O)(=O)N(C)C[C@@H]1Oc2cc(C#CCC3CCCC3)ccc2S(=O)(=O)N([C@@H](C)CO)C[C@@H]1C", "outcome": "inactive"}, {"smiles": "CCCN(C)C[C@H]1OCCCC[C@@H](C)Oc2ccc(NC(=O)c3ccccc3)cc2C(=O)N([C@H](C)CO)C[C@H]1C", "outcome": "inactive"}, {"smiles": "C[C@@H]1CN([C@@H](C)CO)C(=O)Cc2cc(NC(=O)Nc3ccc(F)cc3)ccc2O[C@H]1CN(C)CC1CCCCC1", "outcome": "inactive"}, {"smiles": "O=C(Nc1cccc(F)c1)N[C@@H]1CC[C@@H](CCNS(=O)(=O)c2cccc(Cl)c2)O[C@@H]1CO", "outcome": "inactive"}, {"smiles": "C[C@@H]1CN([C@@H](C)CO)C(=O)Cc2cc(N(C)C)ccc2O[C@H]1CN(C)Cc1ccc(Oc2ccccc2)cc1", "outcome": "inactive"}, {"smiles": "Cc1ccc(S(=O)(=O)Nc2ccc3c(c2)C(=O)N([C@@H](C)CO)C[C@@H](C)[C@@H](CN(C)Cc2ccc(C(F)(F)F)cc2)OCCCC[C@@H](C)O3)cc1", "outcome": "inactive"}, {"smiles": "Cc1cccc(-c2ccc([C@H]3[C@H](CO)N4CCCCN(S(=O)(=O)c5ccccc5C)C[C@@H]34)cc2)c1", "outcome": "inactive"}, {"smiles": "C[C@H]1CCCCO[C@@H](CN(C)C(=O)Nc2ccc(C(F)(F)F)cc2)[C@@H](C)CN([C@@H](C)CO)C(=O)c2cc(NS(=O)(=O)c3cn(C)cn3)ccc2O1", "outcome": "inactive"}, {"smiles": "C[C@@H]1CN([C@H](C)CO)C(=O)c2cc(NC(=O)Nc3ccccc3)ccc2O[C@@H](C)CCCCO[C@H]1CN(C)Cc1ccc(Cl)c(Cl)c1", "outcome": "inactive"}, {"smiles": "C[C@H]1CCCCO[C@@H](CN(C)C)[C@@H](C)CN([C@@H](C)CO)C(=O)c2cc(NC(=O)Nc3ccc(C(F)(F)F)cc3)ccc2O1", "outcome": "inactive"}, {"smiles": "C[C@H](CO)N1C[C@H](C)[C@@H](CN(C)Cc2ccc(-c3ccccc3)cc2)Oc2ccc(NC(=O)Cc3ccccc3)cc2CC1=O", "outcome": "inactive"}, {"smiles": "C[C@H](CO)N1C[C@H](C)[C@H](CN(C)C(=O)NC2CCCCC2)Oc2cc(C#Cc3ccc(F)cc3)ccc2S1(=O)=O", "outcome": "inactive"}, {"smiles": "O=C(Nc1ccc(C(F)(F)F)cc1)N1C[C@@H]2N[C@H](C1)C2c1ccc(-c2ccccc2)cc1", "note": "(some centres undefined)", "outcome": "inactive"}, {"smiles": "C[C@@H]1CCCCO[C@H](CN(C)Cc2ccc(C(F)(F)F)cc2)[C@H](C)CN([C@@H](C)CO)C(=O)c2cc(NC(=O)Nc3ccc(F)cc3)ccc2O1", "outcome": "inactive"}, {"smiles": "Cc1ccc(S(=O)(=O)Nc2ccc3c(c2)C(=O)N([C@@H](C)CO)C[C@@H](C)[C@@H](CN(C)Cc2ccc(C(F)(F)F)cc2)OCCCC[C@H](C)O3)cc1", "outcome": "inactive"}, {"smiles": "C[C@H](CO)N1C[C@H](C)[C@H](CN(C)C(=O)NC2CCCCC2)OCCCC[C@H](C)Oc2ccc(NC(=O)Nc3ccc(C(F)(F)F)cc3)cc2C1=O", "outcome": "inactive"}, {"smiles": "C[C@@H]1CN([C@@H](C)CO)S(=O)(=O)c2ccc(C#Cc3ccc(F)cc3)cc2O[C@H]1CN(C)C(=O)NC1CCCCC1", "outcome": "inactive"}, {"smiles": "C[C@@H]1CN([C@@H](C)CO)C(=O)Cc2cc(NC(=O)c3ccncc3)ccc2O[C@@H]1CN(C)Cc1ccc(-c2ccccc2)cc1", "outcome": "inactive"}, {"smiles": "Cc1ccc(S(=O)(=O)Nc2ccc3c(c2)C(=O)N([C@@H](C)CO)C[C@@H](C)[C@@H](CN(C)Cc2ccc(Cl)c(Cl)c2)OCCCC[C@@H](C)O3)cc1", "outcome": "inactive"}, {"smiles": "O=C(C[C@H]1CC[C@@H]2[C@H](COC[C@@H](O)CN2Cc2ccc(F)cc2)O1)NCc1ccccc1Cl", "outcome": "inactive"}, {"smiles": "CCCC#Cc1ccc([C@@H]2[C@H]3CN(S(=O)(=O)c4ccccc4F)CCCCN3[C@H]2CO)cc1", "outcome": "inactive"}, {"smiles": "Cc1ccc(S(=O)(=O)N[C@@H]2C=C[C@@H](CC(=O)N3CCC(Cc4ccccc4)CC3)O[C@@H]2CO)cc1", "outcome": "inactive"}, {"smiles": "COc1cccc(S(=O)(=O)N(C)C[C@H]2OCc3ccccc3-c3c(n(C)c4ccccc34)C(=O)N([C@@H](C)CO)C[C@H]2C)c1", "outcome": "inactive"}, {"smiles": "C[C@@H]1CN([C@@H](C)CO)C(=O)c2ccccc2-c2ccccc2CO[C@@H]1CN(C)Cc1ccc2c(c1)OCCN2C", "outcome": "inactive"}, {"smiles": "C[C@@H]1CCCCO[C@H](CN(C)Cc2ccccc2)[C@H](C)CN([C@H](C)CO)C(=O)c2cc(NC(=O)Nc3ccc(C(F)(F)F)cc3)ccc2O1", "outcome": "inactive"}, {"smiles": "O=C(C[C@H]1CC[C@H]2[C@@H](COC[C@@H](O)CN2Cc2ccc(F)cc2)O1)NCc1ccccc1Cl", "outcome": "inactive"}, {"smiles": "C[C@@H]1CN([C@@H](C)CO)C(=O)Cc2cc(NC(=O)C3CC3)ccc2O[C@H]1CN(C)Cc1ccc(-c2ccccc2)cc1", "outcome": "inactive"}, {"smiles": "COc1ccc(S(=O)(=O)N2CCCCN3[C@H](C2)[C@@H](c2ccc(C#CC(C)C)cc2)[C@@H]3CO)cc1", "outcome": "inactive"}, {"smiles": "C[C@@H]1CCCCO[C@@H](CN(C)C(=O)Nc2ccccc2)[C@H](C)CN([C@H](C)CO)C(=O)c2cc(NC(=O)Nc3ccc(C(F)(F)F)cc3)ccc2O1", "outcome": "inactive"}, {"smiles": "C[C@@H]1CCCCO[C@H](CN(C)Cc2ccc(C(F)(F)F)cc2)[C@@H](C)CN([C@@H](C)CO)C(=O)c2cc(NS(=O)(=O)c3cccs3)ccc2O1", "outcome": "inactive"}, {"smiles": "COc1ccc(S(=O)(=O)Nc2ccc3c(c2)C(=O)N([C@@H](C)CO)C[C@H](C)[C@H](CN(C)Cc2ccc(C(F)(F)F)cc2)OCCCC[C@@H](C)O3)cc1", "outcome": "inactive"}, {"smiles": "C[C@@H]1CN([C@@H](C)CO)C(=O)Cc2cc(NS(=O)(=O)c3ccc(F)cc3)ccc2O[C@H]1CN(C)Cc1ccc(Oc2ccccc2)cc1", "outcome": "inactive"}]}]}
